PubChem BioAssay AID1222 (Sanford-Burnham Center for Chemical Genomics, 2008)
Fewer than 10 of roughly 190,000 compounds were called active.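 The calls were made as follows: active = EC50 below 50 µM in the dose-response confirmation; inactive = the rest.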 The list is a sample of the results. Entries with a potency or affinity are not part of this list.

Assay: rescue of cells from ER stress-induced death, primary screen, 384-well, CSM14.1, thapsigargin, ATP luminescence (AID 1222);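 also: death triggered by thapsigargin at about 15 µM added after 2 h compound pretreatment; cell ATP read after overnight thapsigargin exposure of roughly 18 to 22 hours; reference of the scale not given here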
Conditions: CSM14.1 thapsigargin-induced death rescue, at 20 µM, active compounds read high
With O=C(NCC1CC1)[C@@H]1C[C@H]1[C@@H](NP(=O)(c1ccccc1)c1ccccc1)c1ccccc1 the cellular ATP content (survival) was -1.2% (inactive).
With CC(=O)c1ccc(OCCCN2CCCCC2)cc1 the cellular ATP content (survival) was -1.3% (inactive).
With O=C(COC(=O)c1cc(Br)ccc1O)Nc1cc(S(=O)(=O)N2CCCC2)ccc1Cl the cellular ATP content (survival) was -0.8% (inactive).
In the case of O=C(NCCCN1CCCC1)c1cc2c(Cl)nc3ccccc3c2s1, the cellular ATP content (survival) was -12% (inactive).
With CC(=O)Cn1c(N2CCC(Cc3ccccc3)CC2)nc2c1c(=O)[nH]c(=O)n2C the cellular ATP content (survival) was -1.8% (inactive).
For CCn1c(SCc2ccccc2Cl)nc2nc3c(cc2c1=O)CCCC3, the cellular ATP content (survival) was -4.7% (inactive).
In the case of CC(=O)Nc1ccc(OCc2cccc([N+](=O)[O-])c2)cc1, the cellular ATP content (survival) was 1.1% (inactive).
For O=C(CSc1nc2ccccc2[nH]1)Nc1nc(-c2cccc(Br)c2)cs1, the cellular ATP content (survival) was -3.8% (inactive).
In the case of CCOC(=O)C1CCN(C(=O)CCS(=O)(=O)c2ccc3c(c2)CC(C)N3C(=O)CC)CC1 (stereo unspecified), the cellular ATP content (survival) was 0.4% (inactive).
In the case of Cc1ccc(C)c(N2CCN(C(=O)CN(C)S(=O)(=O)c3cnc[nH]3)CC2)c1, the cellular ATP content (survival) was -1.7% (inactive).
In the case of O=C(NCCO)c1cccc2c1C(=O)c1ccccc1-2, the cellular ATP content (survival) was -1.3% (inactive).
With Cc1[nH]c2ccccc2c1C(=O)COC(=O)Cn1c(C(F)(F)F)nc2ccccc21 the cellular ATP content (survival) was 0.2% (inactive).
For Cc1ccc(CNS(=O)(=O)/C=C/c2ccc3c(c2)OCO3)cc1, the cellular ATP content (survival) was -2.2% (inactive).
For CC(=O)Nc1ccccc1C(=O)N1CCN(c2cccc(C)c2C)CC1, the cellular ATP content (survival) was -1.4% (inactive).
For O=C(NCc1ccccn1)C1CC(c2ccc(F)cc2)=NO1 (stereo unspecified), the cellular ATP content (survival) was -1% (inactive).
In the case of CSc1nccc(N2CCN(c3ccc(F)cc3)CC2)n1, the cellular ATP content (survival) was 5.7% (inactive).
In the case of Cc1ccc(NC(=O)c2ccc(OC(=S)N3CCOCC3)cc2)cc1, the cellular ATP content (survival) was -1.3% (inactive).
In the case of Cc1cc(C)n(C(=O)COc2c(C)cccc2C)n1, the cellular ATP content (survival) was -2.8% (inactive).
In the case of CCc1ccc(-c2nc(CCl)cs2)cc1, the cellular ATP content (survival) was -1.7% (inactive).
For C=CCNCCCCOc1ccc(C)cc1[N+](=O)[O-], the cellular ATP content (survival) was -1.5% (inactive).
With CN(C)S(=O)(=O)c1ccc(C(=O)OCc2ccc(C#N)cc2)cc1 the cellular ATP content (survival) was -0.2% (inactive).
For C(=N\Nc1nc(N2CCOCC2)nc(N2CCOCC2)n1)/c1cccnc1, the cellular ATP content (survival) was 1.2% (inactive).
For CCOC(=O)c1cc2cc([N+](=O)[O-])cc(OC)c2oc1=O, the cellular ATP content (survival) was 0% (inactive).
For CC(=O)c1c(C)[nH]c(C(=O)COC(=O)CCSc2ccccc2)c1C, the cellular ATP content (survival) was 0.3% (inactive).
For COc1ccc(-c2csc(Nc3ccccc3)n2)cc1, the cellular ATP content (survival) was -1.2% (inactive).
With C=CC[C@@H]1Cc2c(Br)ccc(Br)c2[C@@H](CC=C)N1 the cellular ATP content (survival) was -0.9% (inactive).
